Test results: PubChem BioAssay (NCI)
Compounds without any hit were thinned out: in the full panel of roughly 79,000, 15% have a hit. Calls of active or inactive are those of the source. No stated cut-off is given here; in the data, active means growth inhibition above about 70%; inactive means the rest.

What was measured:
[1] = NCI Yeast Anticancer Drug Screen. Data for the wt1 strain (AID 149);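 further: 0% = growth of vehicle-treated wt1 cultures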; conditions: S. cerevisiae wt1 strain (SPY 50644) growth inhibition, stronger effect = higher value
How it was run: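 Growth inhibition read against vehicle controls after compound exposure of the wt1 yeast strain.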

[2] = NCI Yeast Anticancer Drug Screen. Data for the rad50EPP+ strain (AID 151);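 further: 0% = growth of vehicle-treated control cultures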; conditions: S. cerevisiae rad50 mutant strain, stronger effect = higher value
How it was run: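 Growth inhibition read against vehicle controls in rad50EPP+ yeast, a strain altered in DNA damage repair, after compound exposure.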

[3] = NCI Yeast Anticancer Drug Screen. Data for the rad50 strain (AID 155);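 further: 0% = growth of vehicle-only cultures of the same strain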; conditions: S. cerevisiae rad50 strain growth inhibition, stronger effect = higher value
How it was run: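 Readout: growth inhibition relative to vehicle-treated cultures. Compound exposure was carried out in a genetically defined yeast strain deficient in DNA damage repair.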

[4] = NCI Yeast Anticancer Drug Screen. Data for the mec2-1 strain (AID 157); conditions: S. cerevisiae mec2-1 strain, stronger effect = higher value
How it was run: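 Yeast mec2-1 mutant treated with compound. Readout: growth inhibition vs vehicle controls.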

[5] = NCI Yeast Anticancer Drug Screen. Data for the rad14 strain (AID 159);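 further: 0% = growth of vehicle-treated control cultures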; conditions: S. cerevisiae rad14 strain growth inhibition, stronger effect = higher value
How it was run: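 Growth inhibition vs vehicle controls; genetically altered yeast strain (DNA damage repair defect) treated with test compounds.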

[6] = NCI Yeast Anticancer Drug Screen. Data for the sgs1 mgt1 strain (AID 161);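 further: 0% = growth of cultures given vehicle only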; conditions: S. cerevisiae sgs1 mgt1 strain, stronger effect = higher value
How it was run: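 Inhibition of yeast growth, normalised to vehicle-treated controls, is reported for a strain bearing genetic alterations in DNA damage repair.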

[7] = NCI Yeast Anticancer Drug Screen. Data for the CLN2oe strain (AID 163);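 further: 0% = growth of vehicle-only control cultures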; conditions: S. cerevisiae CLN2oe strain, stronger effect = higher value
How it was run: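 Read-out: yeast growth inhibition, expressed relative to vehicle-only controls. The strain bears an engineered cell-cycle alteration.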

[8] = NCI Yeast Anticancer Drug Screen. Data for the cln2 rad14 strain (AID 165);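 further: 0% = growth equal to vehicle treated cultures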; conditions: S. cerevisiae cln2 rad14 strain, stronger effect = higher value
How it was run: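 cln2 rad14 yeast strain; compound exposure; growth inhibition read vs vehicle controls.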

[9] = NCI Yeast Anticancer Drug Screen. Data for the bub3 strain (AID 167); conditions: S. cerevisiae bub3 mutant strain, stronger effect = higher value
How it was run: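 Readout: yeast growth inhibition, expressed relative to vehicle-only wells. The test organism is a mutant strain from a panel with lesions in DNA repair or checkpoint genes.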

[10] = NCI Yeast Anticancer Drug Screen. Data for the wt2 strain (AID 169);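 further: 0% = growth of vehicle-treated yeast cultures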; conditions: S. cerevisiae wt2 strain growth inhibition, stronger effect = higher value
How it was run: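 Read-out: growth inhibition versus vehicle-treated control cultures after compound exposure of the yeast strain.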

[11] = NCI Yeast Anticancer Drug Screen. Data for the mlh1 strain (AID 171);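 further: 0% = growth of vehicle-treated control cultures of the same strain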; conditions: S. cerevisiae mlh1 strain growth inhibition, stronger effect = higher value
How it was run: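 Read-out: growth inhibition versus vehicle controls. Strain: engineered yeast with a defined DNA repair or cell cycle defect, compound-treated.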

[12] = NCI Yeast Anticancer Drug Screen. Data for the rad18 strain (AID 177); conditions: S. cerevisiae rad18 mutant growth inhibition, stronger effect = higher value
How it was run: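 Readout: growth inhibition vs vehicle controls. Cells: genetically altered yeast strain, DNA repair defect.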

[13] = NCI Yeast Anticancer Drug Screen. Data for the mgt1 strain (AID 153); conditions: S. cerevisiae mgt1 mutant growth inhibition, stronger effect = higher value
How it was run: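 mgt1 yeast grown with test compound; read-out is growth inhibition versus vehicle-treated cultures.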

[14] = NCI Yeast Anticancer Drug Screen. Data for the sgs1 strain (AID 173);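 further: 0% = growth of vehicle-only control cultures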; conditions: S. cerevisiae sgs1 mutant, stronger effect = higher value
How it was run: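 Read-out: yeast growth inhibition relative to vehicle controls, following compound exposure of a strain with a defined DNA repair/cell cycle alteration.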

[15] = NCI Yeast Anticancer Drug Screen. Data for the mlh1 rad18 strain (AID 175); conditions: S. cerevisiae mlh1 rad18 strain growth inhibition, stronger effect = higher value
How it was run: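 Yeast w/ defined DNA-repair lesions; compound exposure; growth vs vehicle controls → % inhibition.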

[16] = at 5.0 µM (retest, dose inferred, filed as 0.5)
[17] = at 50.0 µM (retest, dose inferred, filed as 5.0)

Measured: growth inhibition

Cc1ccc2c(/C=C/c3ccc(N(C)C)cc3)ccnc2c1C
active: [3]; at 50.0 µM 71.4% | [4]; at 50.0 µM 84.8% | [5]; at 100.0 µM 77% | [6]; [17] 87% | [6]; at 50.0 µM 86.5% | [7]; at 100.0 µM 71% | [9]; [17] 81% | [9]; at 50.0 µM 79.5% | [9]; at 100.0 µM 84% | [10]; at 100.0 µM 86% | [11]; at 100.0 µM 87%
inactive: [1]; at 1.2 µM -44% | [1]; at 3.7 µM -45% | [1]; at 11.0 µM -44% | [1]; at 33.0 µM -39% | [1]; at 100.0 µM 59% | [2]; at 1.2 µM -22% | [2]; at 3.7 µM -30% | [2]; at 11.0 µM -15% | [2]; at 33.0 µM 22% | [2]; at 100.0 µM 41% | [3]; at 1.2 µM -15% | [3]; at 3.7 µM -41% | [3]; [16] 9% | [3]; at 11.0 µM -20% | [3]; at 33.0 µM 14% | [3]; [17] 35% | [3]; at 100.0 µM 67% | [4]; at 1.2 µM -27% | [4]; at 3.7 µM -33% | [4]; [16] -7% | [4]; at 11.0 µM -42% | [4]; at 33.0 µM -16% | [4]; [17] 21% | [4]; at 100.0 µM 58% | [5]; at 1.2 µM -25% | [5]; at 3.7 µM -11% | [5]; at 11.0 µM -11% | [5]; at 33.0 µM -6% | [6]; [16] 33% | [7]; at 1.2 µM 26% | [7]; at 3.7 µM 34% | [7]; at 11.0 µM 26% | [7]; at 33.0 µM 39% | [8]; [16] 22% | [8]; [17] 61% | [8]; at 50.0 µM 29.9% | [9]; at 1.2 µM -8% | [9]; at 3.7 µM 7% | [9]; [16] 43% | [9]; at 11.0 µM 28% | [9]; at 33.0 µM 58% | [10]; at 1.2 µM -12% | [10]; at 3.7 µM -45% | [10]; at 11.0 µM -4% | [10]; at 33.0 µM 63% | [11]; at 1.2 µM -13% | [11]; at 3.7 µM -28% | [11]; at 11.0 µM -19% | [11]; at 33.0 µM 54% | [12]; at 1.2 µM 1% | [12]; at 3.7 µM -9% | [12]; at 11.0 µM -12% | [12]; at 33.0 µM 29% | [12]; at 100.0 µM 65%

Oc1ccc(Br)cc1C=Nc1cccc(C(F)(F)F)c1
active: [1]; at 33.0 µM 91% | [1]; at 100.0 µM 97% | [13]; at 11.0 µM 75% | [13]; at 33.0 µM 96% | [13]; at 100.0 µM 97% | [3]; at 33.0 µM 91% | [3]; [17] 92% | [3]; at 50.0 µM 70.5% | [3]; at 100.0 µM 97% | [4]; at 33.0 µM 97% | [4]; [17] 97% | [4]; at 50.0 µM 85.5% | [4]; at 100.0 µM 97% | [5]; at 11.0 µM 91% | [5]; at 33.0 µM 97% | [5]; at 100.0 µM 97% | [8]; [17] 86% | [9]; [17] 94% | [9]; at 50.0 µM 88.2% | [11]; at 33.0 µM 96% | [11]; at 100.0 µM 97% | [14]; at 33.0 µM 94% | [14]; at 100.0 µM 97% | [15]; [17] 97% | [12]; at 33.0 µM 83% | [12]; at 100.0 µM 97%
inactive: [1]; at 1.2 µM -2% | [1]; at 3.7 µM -7% | [1]; at 11.0 µM 9% | [2]; at 1.2 µM 0% | [2]; at 3.7 µM 4% | [2]; at 11.0 µM 10% | [2]; at 33.0 µM 30% | [2]; at 100.0 µM 64% | [13]; at 1.2 µM -2% | [13]; at 3.7 µM 21% | [3]; at 1.2 µM -28% | [3]; at 3.7 µM -20% | [3]; [16] 16% | [3]; at 11.0 µM 32% | [4]; at 1.2 µM 3% | [4]; at 3.7 µM -7% | [4]; [16] -17% | [4]; at 11.0 µM 59% | [5]; at 1.2 µM 6% | [5]; at 3.7 µM 13% | [7]; at 1.2 µM -4% | [7]; at 3.7 µM -1% | [7]; at 11.0 µM -1% | [7]; at 33.0 µM 1% | [7]; at 100.0 µM 25% | [8]; [16] 28% | [8]; at 50.0 µM 61% | [9]; at 1.2 µM -6% | [9]; at 3.7 µM -1% | [9]; [16] 42% | [9]; at 11.0 µM -5% | [9]; at 33.0 µM 0% | [9]; at 100.0 µM 28% | [11]; at 1.2 µM -1% | [11]; at 3.7 µM 17% | [11]; at 11.0 µM 68% | [14]; at 1.2 µM 14% | [14]; at 3.7 µM 10% | [14]; at 11.0 µM 65% | [15]; [16] 48% | [15]; at 50.0 µM 66.9% | [12]; at 1.2 µM -15% | [12]; at 3.7 µM -12% | [12]; at 11.0 µM 16%

O=C1c2ccccc2C2CCC1c1ccccc12 (configuration not stated)
active: [1]; at 100.0 µM 97% | [13]; at 100.0 µM 97% | [3]; at 100.0 µM 94% | [4]; at 100.0 µM 98% | [5]; at 100.0 µM 97% | [7]; at 100.0 µM 98% | [11]; at 100.0 µM 94% | [12]; at 100.0 µM 96%
inactive: [1]; at 1.2 µM -12% | [1]; at 3.7 µM -14% | [1]; at 11.0 µM -13% | [1]; at 33.0 µM -6% | [2]; at 1.2 µM 1% | [2]; at 3.7 µM -4% | [2]; at 11.0 µM -2% | [2]; at 33.0 µM 50% | [2]; at 100.0 µM 68% | [13]; at 1.2 µM -12% | [13]; at 3.7 µM 6% | [13]; at 11.0 µM 5% | [13]; at 33.0 µM 17% | [3]; at 1.2 µM -19% | [3]; at 3.7 µM -5% | [3]; [16] 0% | [3]; at 11.0 µM 3% | [3]; at 33.0 µM 20% | [3]; [17] -29% | [3]; at 50.0 µM 62.9% | [4]; at 1.2 µM -24% | [4]; at 3.7 µM -14% | [4]; [16] -6% | [4]; at 11.0 µM 3% | [4]; at 33.0 µM 12% | [4]; [17] -19% | [4]; at 50.0 µM -6.1% | [5]; at 1.2 µM -25% | [5]; at 3.7 µM -24% | [5]; at 11.0 µM -17% | [5]; at 33.0 µM -6% | [7]; at 1.2 µM 2% | [7]; at 3.7 µM -5% | [7]; at 11.0 µM 7% | [7]; at 33.0 µM 59% | [8]; [16] -19% | [8]; [17] 13% | [8]; at 50.0 µM 18.3% | [11]; at 1.2 µM -3% | [11]; at 3.7 µM 6% | [11]; at 11.0 µM 14% | [11]; at 33.0 µM 28% | [15]; [16] -45% | [15]; [17] 26% | [15]; at 50.0 µM 10.6% | [12]; at 1.2 µM -40% | [12]; at 3.7 µM -30% | [12]; at 11.0 µM -38% | [12]; at 33.0 µM -26%
